Assay results published in PubChem BioAssay (NCI).
Compounds without any hit were thinned out: in the full panel of roughly 83,000, 20% have a hit.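 Results are percent growth after 48 hours of single-concentration exposure. 100 means growth as in untreated cells, lower positive values show inhibition; negative values down to -100 show cell death.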 Unmarked numbers belong to inactive results. The source made the active and inactive calls. The calls were made as follows: active = growth percent below 10; inactive = the rest.

How the values were obtained:
Test in all cases: NCI-60 one-dose screen, 48 h (100 = growth as untreated, 0 = no growth, -100 = all killed)
Details in all cases: 10 µM unless noted
NCI-H23 lung = system: NCI-H23 lung
NCI-H226 lung = system: NCI-H226 lung
NCI-H322M lung = system: NCI-H322M lung
HOP-62 NSCLC = system: HOP-62 NSCLC
NCI-H460 lung = system: NCI-H460 lung
HOP-92 NSCLC = system: HOP-92 NSCLC
NCI-H522 lung = system: NCI-H522 lung
A549/ATCC NSCLC = system: A549/ATCC NSCLC
786-0 renal = system: 786-0 renal
COLO 205 colon = system: COLO 205 colon

SMILES | growth (NCI-H23 lung) | growth (NCI-H226 lung) | growth (NCI-H322M lung) | growth (HOP-62 NSCLC) | growth (NCI-H460 lung) | growth (HOP-92 NSCLC) | growth (NCI-H522 lung) | growth (A549/ATCC NSCLC) | growth (786-0 renal) | growth (COLO 205 colon)
S=C(c1cccs1)N1CCN(c2cccc(Cl)c2)CC1 | 99.2% | 92.7% | 122% | 102% | 105% | 81.7% | 81.1% | 87.6% | 85.4% | 107%
CN(C(=O)NCc1cccc(F)c1Cl)[C@H](COC(=O)Nc1cc2ccccc2cn1)CC(O)CO (stereo partly drawn) | 96.5% | 92.7% | 86.4% | 64.8% |  | 28% | 84.5% | 80.9% | 68% | 
O=C(/C=C/c1ccc([N+](=O)[O-])o1)NNC(=O)c1cc2ccccc2cc1O | 6.76% (active) | 0.682% (active) | 23.3% | 27.5% | 9.04% (active) | 4.15% (active) | -79.5% (active) | 32.4% | -23.8% (active) | -7.38% (active)
COc1ccc(CNC(=O)C(=O)[C@H](Cc2ccccc2)NC(=O)c2[nH]c3ccccc3c(=O)c2C)cc1 | 101% | 103% | 96.8% | 102% | 108% | 117% | 96.4% | 95.6% | 102% | 113%
Cn1cc(C(=O)c2nc(-c3cn(C)c4ccc(F)cc34)no2)c2cc(F)ccc21 | 92.5% | 89.1% | 84% | 92.2% | 90.7% | 83.6% | 79.3% | 87.5% | 107% | 103%
NCCCNc1nc2ccccc2c2c(=O)c3cc(F)cc(F)c3sc12 | 84% | 92.5% | 84.5% | 78.9% | -75.1% (active) | 36% | 92.7% | 78.1% | -88.8% (active) | 63.6%
O=c1ccc(N=Nc2ccccc2)ccc1Cl | 16.4% | 87.7% | 103% | 93.9% |  | 114% | -22.6% (active) | 103% | 48.8% | 
NS(=O)(=O)c1ccc(N=Nc2ccc(-c3nn4cc(-c5ccccc5)nc4s3)cc2)cc1 | 97.1% | 99.9% | 103% | 83% | 113% | 105% | 89.9% | 96.9% | 94.6% | 100%
OC(COc1ccccc1)CN1CCN(c2ccc(Cl)cc2)CC1 (stereo not drawn) | 95% | 95.3% | 115% | 123% | 105% | 80.5% | 98.3% | 87.1% | 102% | 99.3%
Nc1nc(Cl)cc(=O)n1Cc1ccccc1 | 88.1% | 87.6% | 89.6% | 97.8% | 105% | 88.3% | 86.7% | 94.6% | 101% | 114%
CCOc1cccc(NC2=C(Br)C(=O)C(C)=C(C)C2=O)c1 | 67.5% | 72% | 96.2% | 83.6% | 100% | -8.14% (active) | 80.5% | 103% | 104% | 123%
Cc1oc2nc[nH]c(=O)c2c1C(=O)/C=C/c1ccc(Br)cc1 | -11.2% (active) | -8.79% (active) | 2.39% (active) | 12.1% | 3.92% (active) | -10.7% (active) | 13.9% | 9.19% (active) | 11.5% | 3.83% (active)
COc1cccc(-c2nc(-c3ccc(NS(=O)(=O)c4ccccc4)cc3)[nH]c2-c2ccnc(Br)c2)c1 | 25.8% | 37.3% | 32.4% | 26.5% |  | 24.5% | 20.7% | 29% | 20% | 35.5%
O=c1c2cc(F)ccc2sc2c(NCCCNCCO)nc3ccc(F)cc3c12 | 82.5% | 84.8% | 79.4% | 71.5% |  | 4.67% (active) | 60.9% | 64.7% | 64.1% | 23.3%
COc1cc(/C=C/C(=O)/C=C/c2cc(OC)c3c(c2OC)OCO3)c(OC)c2c1OCO2 | 33.2% | 73.9% | 56.8% | 72.8% |  | 74.1% | -15.5% (active) | 55.1% | 29% | 13.3%
Cc1nc(NC(=O)COc2ccc(/C=C3\Cc4ccc(Cl)cc4C3=O)cc2)sc1C | 100% | 99.2% | 183% | 102% |  | 88.9% | 78.9% | 105% | 103% | 120%
OC(COc1ccccc1Cl)CN1CCN(c2cccc(Cl)c2)CC1 (stereo not drawn) | 100% | 96.5% | 108% |  | 121% | 79.2% | 88.5% | 101% | 98.3% | 
CC(=O)OC[C@H]1OC(Sc2sc(C(=O)c3ccc(Br)cc3)c(N)c2-c2nc3ccccc3s2)[C@H](OC(C)=O)[C@@H](OC(C)=O)[C@H]1OC(C)=O (stereo partly drawn) | 88.4% | 65.6% | 91.8% | 91.1% |  | 98.3% | 94.1% | 92.2% | 94.4% | 108%
O=C(N/N=C/[C@@H](O)[C@H](O)[C@H](O)CO)c1ccc(NC(=O)c2cccnc2)cc1 | 107% | 99.9% | 104% | 102% |  | 103% | 99.3% | 101% | 106% | 107%
CC(=O)CC(c1cccs1)c1c(-c2ccccc2)[nH]c2ccccc12 (stereo not drawn) | 66% | 84.3% | 91.4% | 89.5% |  | 72.6% | 80.6% | 91.3% | 98.9% | 107%
COc1ccc2c(c1)c(-c1ccc(-c3cn(C)c4ccc(OC)cc34)o1)cn2C | 67.3% | 82.7% | 95.1% | 93.2% |  | 38% | -19.6% (active) | 66.4% | 83.2% | 16.3%
CC(=O)CC[C@H]1C(=O)N[C@@H](C(C)C)C(=O)N[C@@H](Cc2cc(O)cc(F)c2)C(=O)N2CCC[C@H](N2)C(=O)O[C@H](/C(C)=C/C=C/C(=O)OC(C)(C)C)C/C=C/C=C/[C@H](O)[C@H](C)[C@H]1O | 42.2% | 76.8% | 69.2% | 44.9% |  | 55.2% | 43.8% | 49.9% | 36.2% | 51.7%
O=C1COCCN1c1ccc(NCc2cn(C(=O)c3ccc(Cl)cc3)c3ccccc23)cc1 | 54.5% | -61.1% (active) | 95.1% | 60.2% |  | 58.2% | 65.6% | 46.9% | 65.8% | 29.3%
CCOC(=O)c1sc2ncc(-c3ccc(C)cc3)n2c1C | 83% | 78.2% | 92.6% | 87.9% |  | 83.9% | 86.2% | 97.3% | 106% | 99.7%
Oc1c(I)cc(I)cc1CNCCCN(Cc1ccccn1)Cc1ccccn1 | -37% (active) | -78.4% (active) | -75.3% (active) | -52.7% (active) |  | -76.1% (active) | -56.4% (active) | -51.8% (active) | -95.4% (active) | -34.2% (active)
COc1ccc(-c2nc(NCCO)[nH]c(=O)c2C#N)cc1 | 95.1% | 99.9% | 95.8% | 86.3% |  | 98.5% | 88.5% | 98.5% | 101% | 101%
O=C1NC(=O)C(c2ccccc2)(c2ccccc2)N1Cc1cn(-c2c3ccccc3nc3ccccc23)nn1 | 85.5% | 99.5% | 92.9% | 87.5% |  | 67.3% | 15.9% | 78.2% | 87.3% | 107%
CCCCCCCCCCCCCCCCCCOc1ccc(CC(=O)OCC[N+]2(C)CCCCC2)cc1 | 86.7% | 101% | 96.4% | 101% |  | 97.8% | 89.2% | 88.9% | 92.8% | 103%
C#C[C@]1(O)CC[C@H]2[C@@H]3CC=C4c5sc(Nc6cc(F)ccc6F)nc5CC[C@]4(C)[C@H]3CC[C@@]21C | 4.23% (active) | 49% | 50.9% | 0.529% (active) |  | 13.1% | 1.36% (active) | 56.7% | -71.9% (active) | 8.29% (active)
